This note sets out measurements from ChEMBL document CHEMBL4513216, “Probing the Open Global Health Chemical Diversity Library for Multistage-Active Starting Points for Next-Generation Antimalarials” (ACS Infect Dis, 2020).

Molecules are shown by their SMILES. Among all 69,000 compounds or so, about 8,600 (12%) showed an effect of 50% or more. For the sample, strong results were picked, then their nearest neighbours and some compounds at random.

For the experiment, the system named is Plasmodium berghei. The experiment is described as follows: Screen against P. berghei liver stage (PbLuc), transformed with Luciferase, at 10uM. The note with it: tested at 10 uM. In kind it is functional, HepG2.
With `Cc1noc(C)c1CCC(=O)N1CCCC(n2cccn2)C1` (stereo unspecified), the INHIBITION is recorded as 37.4%.
As for `NC(=O)C1CN(Cc2c(O)ccc3oc4c(c23)CCCC4)CCO1` (stereo unspecified), the figure is -66.7%; as for `CC1(C)[C@@H]2CC=C(CN3CCCn4nc(CNS(C)(=O)=O)cc4C3)[C@H]1C2`, 25.7%.
As for `O=C(c1ccc(O)nc1)N1Cc2ccccc2OC2(CCOCC2)C1`, the figure is 25.6%; as for `Cc1nc(CN2CCC23CCN(Cc2ccco2)CC3)cs1`, 49.4%.
As for `O=C(NCC1CC1)C1=NOC2(CCN(Cc3ccsc3)C2)C1` (stereo unspecified), the INHIBITION is on record as 38.5%.
For the compound `COCC(=O)N1CCC(c2cc(-c3ccc(OC)cc3)n[nH]2)C1` (stereo unspecified), the INHIBITION is listed as -50.3%.
`C=C/C=c1\c(=C/C)oc2c(NCc3ccccc3)nc(CC)nc12`: the INHIBITION is given as 22.5%.
Turning to `Cc1cc(=O)n(CCNS(=O)(=O)c2cccc(C(F)(F)F)c2)cn1`, the INHIBITION was 68.5%.
As for `CNS(=O)(=O)c1ccsc1C(=O)OC`, the figure is 37.6%.
As for `O=C([C@H]1C[C@H]2OCC[C@H]2N(Cc2cccnc2)C1)N1CCCO1`, the figure is 38.1%; as for `COc1ccc(NC(=O)NCCCn2nc3ccccn3c2=O)cc1`, 16.8%.
Take `O=C(NCCc1c[nH]cn1)c1ccc(S(=O)(=O)NC2CCCC2)cc1`: the INHIBITION came out at 7.65%.
Turning to `O=C(N[C@@H]1CC[C@@H](n2ccnc2)[C@@H]1O)c1cc2c(s1)CCC2`, the INHIBITION is recorded as 9.93%.
For `CCc1nnc(Nc2cccc(C3CCN(C(=O)CNC)CC3)n2)s1`, the INHIBITION is -17.7%.
For `CNC(=O)c1cccc(CCNS(C)(=O)=O)c1`, the INHIBITION is on record as 21.3%.
As for `O=C(CC(SC1CCCCC1)C(=O)O)c1ccc(Cl)cc1` (stereo unspecified), the figure is 6.83%.
As for `Cc1ccsc1CN1CCC(n2cc(C(O)c3ccccc3)nn2)CC1` (stereo unspecified), the figure is 72.1%.
As for `CN1CCC(N(C)CCC(=O)N2CCC(CCc3ccccc3)CC2)C1` (stereo unspecified), the figure is 74.3%; as for `Cc1ccc2snc(C(=O)N3CCN(C(=O)NCCC(C)C)CC3)c2c1`, 28.4%; as for `Cc1cc(=O)c(C(=O)N2CCCCC2c2ccc(F)cc2)c[nH]1` (stereo unspecified), -4.37%.
Take `c1cn2c(n1)CN(CC1CC1)CC(CN1CCOCC1)C2` (stereo unspecified): the INHIBITION is on record as 42.1%.
With `Cc1cc(CNC(=O)CN2CCCC(Cn3cncn3)C2)ccc1F` (stereo unspecified), the INHIBITION is 25.6%.
As for `COC(=O)CCNC(=O)c1nc(NS(=O)(=O)c2ccccc2)sc1C`, the INHIBITION was 32.2%.
As for `Nc1nc(CN2CCOC(Cn3cccn3)C2)nc2ccccc12` (stereo unspecified), the figure is 1.75%.
As for `CN(Cc1nc2ccsc2c(=O)[nH]1)CC1CCCCC1`, the figure is -21.8%.
As for `O=C(Cn1ccnc1)N1C[C@@H]2CC[C@H](Oc3ccccc3F)[C@@H]2C1`, the figure is -6.92%.
For `CN(Cc1cn2c(n1)CN(C1CCOCC1)CC2)Cc1ccco1`, the INHIBITION is listed as 56.7%.
As for `O=C1N(Cc2ccc(F)c(F)c2)CCCC12CCN(C1CCCC1)C2` (stereo unspecified), the figure is 37.4%; as for `CCOc1ccccc1CNC(=O)N(CC)C(C)c1cccnc1` (stereo unspecified), -1.25%; as for `CNC(=O)C1CCN(c2ncc3c(n2)CCN3c2ccccc2)C1` (stereo unspecified), -105%.
As for `CN(Cc1cc(Br)cn1C)C(=O)Cc1cccc(O)c1`, the INHIBITION is recorded as 50.8%.
Consider `Cc1cnc(CN(C)C2CCN(Cc3nc4ccccc4o3)C2)o1` (stereo unspecified), for which the INHIBITION is 13.3%.
As for `O=C(C1CCC1)N1CCC2(COCc3cnc(-c4cccnc4)nc32)C1` (stereo unspecified), the figure is -40.4%; as for `O=C(CCc1ccco1)NS(=O)(=O)Cc1ccon1`, 64%; as for `NC(=O)CN1CCCN(C(=O)Cc2ccc(F)cc2)CC1`, 5.03%.
As for `CN(CCN1CCOCC1)C(=O)CCCc1ccccc1`, the figure is -57.6%.
In the case of `CN1CCC(N2CCC(C(=O)N(C)C)CC2)CC1`, the INHIBITION was found to be 28.5%.
As for `Cc1cccc(N2CCOCC3(C2)CN(c2cccnc2)C(=O)CO3)n1` (stereo unspecified), the figure is 41.4%; as for `Cc1ccc2nc(CN3CCN(C4CCCCC4)C(=O)C3)cc(O)c2c1`, -46.2%.
In the case of `CC(NC(=O)c1cccc[n+]1[O-])C1CC1` (stereo unspecified), the INHIBITION is on record as 9%.
As for `CN(C)CC1CN(Cc2coc(-c3ccc(Cl)cc3)n2)CCO1` (stereo unspecified), the figure is 72.9%; as for `CN1CC[C@]2(CN(CC3CCOC3)C[C@H]2c2ccccc2)C1=O` (stereo partly specified), 57.3%; as for `CSc1nccc(N2CCN(C)C3(CCNC(=O)CC3)C2)n1` (stereo unspecified), -17.7%.
As for `CC(C)=CCN1CCN(Cc2cc(C)n[nH]2)CC1CCO` (stereo unspecified), the INHIBITION is 26.6%.
As for `CCC(=O)NC1CCCN(Cc2ccc(NC(C)=O)cc2)C1` (stereo unspecified), the figure is 27.6%.
Consider `Cc1occc1C(=O)N1CCC2(CCN(Cc3nccs3)C2)CC1`, for which the INHIBITION was 1.81%.
As for `CCS(=O)(=O)N(C)CC(=O)Nc1ccc(Br)cn1`, the figure is 6.81%.
Turning to `CC(C)=CCN1CCN(C(=O)c2cc(C)n[nH]2)[C@H]2CS(=O)(=O)C[C@H]21`, the INHIBITION turned out to be -6.67%.
As for `Cc1cc(CN[C@@H](C)C(N)=O)c(C)s1`, the figure is 16.3%; as for `COCCN1CCCn2c(nc(Cn3cncn3)cc2=O)C1`, 13.6%.
As for `O=C(C1CCCC1)N1CC2(CCN(C3COC3)C2)Cc2ccccc21` (stereo unspecified), the figure is 10.1%.
For the compound `COc1ccc(Cl)cc1CN(C)CC(=O)Nc1ccnn1C(C)C1CC1` (stereo unspecified), the INHIBITION amounted to -75.4%.
Consider `O=C(c1cnc(O)cc1O)N1CCCC(CCc2ccccc2F)C1` (stereo unspecified), for which the INHIBITION worked out at 15.8%.
Take `COCCNc1nc2c(c(N3CCn4nc(C)cc4C3)n1)CCNCC2`: the INHIBITION is 27.6%.
Regarding `O=C(CC1CCCC1)N1CCC2(CCN2Cc2ccc(F)cc2)C1` (stereo unspecified), the INHIBITION came out at -43%.
As for `CSc1cccc(NC(=O)Nc2c(O)oc3ccccc3c2=O)c1`, the figure is 1.86%; as for `CCOC(=O)NCc1nn(CCN2CCCC2)c(=O)c2ccccc12`, 48.8%.
As for `CC(=O)N1N=C(c2ccccc2)OC1C(=O)N(C)Cc1ccccc1` (stereo unspecified), the figure is 24.3%; as for `Cc1ccc2nc(CN(C)Cc3n[nH]c4c3CCCCC4)[nH]c2c1C`, 69.6%; as for `CCCC(=O)N1CCCCC1C(=O)Nc1ccc(-c2nnc[nH]2)cc1` (stereo unspecified), 16.8%.
As for `Cc1cc(N2CCCC(c3n[nH]c4ncccc34)C2)ncn1` (stereo unspecified), the figure is 26.3%; as for `CCSc1nnc(CCNC(=O)OC(C)(C)C)o1`, -17.3%; as for `Cc1sc2nc(CCN)nc(N3CCN(S(C)(=O)=O)CC3)c2c1C`, 67.5%.
As for `CC(NCc1ccnc(OC2CCC2)c1)c1cnn(C)c1` (stereo unspecified), the INHIBITION was found to be -4.92%.
Consider `Cc1cccc(N2CCC(N3CCC4(CN(C)C(=O)O4)C3)CC2)c1C` (stereo unspecified), for which the INHIBITION was 64.4%.
As for `CC(C)c1nc(C2CCCN(C(=O)c3ccc4nncn4c3)C2)no1` (stereo unspecified), the figure is -43.6%.
As for `CC1CCN(C(=O)NCCc2cc(F)ccc2F)C1` (stereo unspecified), the figure is -21.2%; as for `COc1cccc(COCC(=O)N2CCN(S(C)(=O)=O)CC2)c1`, 28.74%.
As for `CC[C@@H](CO)Nc1nccc(-c2c[nH]c3cc(C(=O)OC)ccc23)n1`, the figure is 69.3%; as for `Cc1cccc(N(C)Cc2cc(=O)n3oc(C)cc3n2)c1`, 43.5%.
